This is an account of results in ChEMBL document CHEMBL1961873, “Compounds: GSK PKIS; Assays: Nanosyn kinase panel” (2012).

In one experiment the test system is Mast/stem cell growth factor receptor Kit (Homo sapiens), P10721 [T670I]. As to conditions: at 0.1 µM.
Mast/stem cell growth factor receptor Kit (Homo sapiens), P10721 [T670I], sequence (P10721 whole entry T670I): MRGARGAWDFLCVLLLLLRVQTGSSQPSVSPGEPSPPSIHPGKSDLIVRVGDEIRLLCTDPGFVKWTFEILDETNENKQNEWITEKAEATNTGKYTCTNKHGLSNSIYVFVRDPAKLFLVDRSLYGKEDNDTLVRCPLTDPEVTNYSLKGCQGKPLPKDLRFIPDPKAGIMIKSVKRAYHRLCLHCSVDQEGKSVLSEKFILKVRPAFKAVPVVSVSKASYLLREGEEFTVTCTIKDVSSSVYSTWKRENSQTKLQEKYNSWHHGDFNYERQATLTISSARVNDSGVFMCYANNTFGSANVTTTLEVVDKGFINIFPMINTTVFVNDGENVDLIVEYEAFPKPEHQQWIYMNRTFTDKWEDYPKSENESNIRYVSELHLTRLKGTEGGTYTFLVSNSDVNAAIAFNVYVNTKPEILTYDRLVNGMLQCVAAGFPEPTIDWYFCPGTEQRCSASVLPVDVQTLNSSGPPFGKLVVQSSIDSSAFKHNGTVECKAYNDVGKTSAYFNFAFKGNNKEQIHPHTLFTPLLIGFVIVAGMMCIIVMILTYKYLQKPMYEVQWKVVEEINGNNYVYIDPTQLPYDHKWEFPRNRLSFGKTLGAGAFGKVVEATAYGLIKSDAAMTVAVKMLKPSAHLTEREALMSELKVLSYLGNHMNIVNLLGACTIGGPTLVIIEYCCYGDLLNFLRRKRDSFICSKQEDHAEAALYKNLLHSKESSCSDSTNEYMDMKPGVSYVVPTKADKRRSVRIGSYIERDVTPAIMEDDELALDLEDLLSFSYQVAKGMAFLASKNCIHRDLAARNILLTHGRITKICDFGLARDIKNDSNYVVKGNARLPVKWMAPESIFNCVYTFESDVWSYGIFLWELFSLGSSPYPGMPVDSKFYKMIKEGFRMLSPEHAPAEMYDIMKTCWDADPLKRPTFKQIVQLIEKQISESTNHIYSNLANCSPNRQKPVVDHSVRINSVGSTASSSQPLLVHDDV
On to `CCn1cc(-c2ccnc3[nH]ccc23)c(-c2cccc(NC(=O)Nc3ccc(OCc4ccccc4)cc3)c2)n1`, for which the inhibition was -1.41%.
As for `Cc1cccc(Nc2ncc(-c3ccccc3)o2)c1`, the inhibition was determined as 4.58%.
The same measure, in the same setting: with `Nc1nc(-c2ccc(F)cc2)c(-c2ccc3ncccc3n2)s1` the figure was 4.73%.
For `FC(F)(F)c1cccc(-c2nn3ncccc3c2-c2ccnc(Nc3ccc4c(c3)OCCO4)n2)c1`, the inhibition is 0.93%.
The same measure, in the same setting: with `CNC(=O)c1cncc(/C=C/c2ccccc2Cl)c1` the figure was -1.89%; with `O=C(O[C@H]1CN[C@H](C#Cc2cc3ncnc(Nc4ccc(Cc5ccccc5)cc4)c3s2)C1)N1CCOCC1`, 1.94%; with `COc1ccc(-c2nn3ncccc3c2-c2ccnc(Nc3ccc4c(c3)OCCO4)n2)cc1`, 3.74%.
On the same count and under the same terms, with `CCNC(=O)O[C@H]1CN[C@H](C#Cc2cc3ncnc(Nc4ccc(OCc5cccc(F)c5)c(Cl)c4)c3s2)C1` the figure was 2.76%.
On to `COc1ccc(-c2oc3ncnc(N)c3c2-c2ccc(NC(=O)Nc3cc(C(F)(F)F)ccc3F)cc2)cc1`, for which the inhibition is 11.8%.
On the same count and under the same terms, with `CCn1c(-c2nonc2N)nc2cnc(Oc3cccc(NC(=O)c4ccc(N(C)C)cc4)c3)cc21` the figure was 0.35%.
For `CCn1c(-c2nonc2N)nc2c(C#CC(C)(C)O)nc(OC[C@H](N)c3ccccc3)cc21`, the inhibition came out at 0.36%.
For the molecule `Fc1ccc(-c2nn3ncccc3c2-c2ccnc(Nc3ccc4c(c3)OCCO4)n2)cc1`, the inhibition came out at 5.56%.
For `COc1cccc(-c2c[nH]c3c(N/N=C/c4ccncc4)ncnc23)c1`, the inhibition is 7.21%.
Same read-out and setting: then `O=C(Nc1n[nH]c2cc(-c3ccc(F)cc3)ccc12)C1CC1`, with 3.36%; and `Clc1ccc(-c2nn3ncccc3c2-c2ccnc(Nc3ccccc3)n2)cc1`, with -3.61%.
Still for that read-out and setting: with `c1ccc(COc2ccc(Nc3ncnc4ccc(-c5ccco5)cc34)cc2)cc1` the figure was 0.67%; with `N#Cc1c(NC(=O)c2ccc(F)cc2)sc2c1CCCC2`, -0.92%.
With `COc1cc(/C=N/Nc2ncnc3[nH]ncc23)ccc1O`, the inhibition was 0.9%.
Still for that read-out and setting: with `Nc1nc(-c2cccc(Cl)c2)c(-c2ccc3ncccc3n2)s1` the figure was 4.73%.
Turning to `COc1cc2ncn(-c3cc(OCc4ccccc4C(F)(F)F)c(C(=O)N(C)C)s3)c2cc1OC`, the inhibition is -0.65%.
On the same count and under the same terms, then `COC(=O)Nc1nc2ccc(S(=O)(=O)c3ccc(NC(=O)Nc4cc(C(F)(F)F)ccc4F)cc3)cc2[nH]1`, with 1.09%; and `COc1ccc(-c2cc3c(N)ncnc3o2)cc1`, with -0.3%; and `COc1cc(N2CCN(C(C)C)CC2)ccc1Nc1nc(Nc2ccc(F)cc2C(N)=O)c2cc[nH]c2n1`, with -2.37%.
The same measure, in the same setting: then `CC1=C(C(=O)Nc2cc(Cl)c3[nH]ncc3c2)C(c2ccc(C(F)(F)F)cc2)CC(=O)N1` (stereo unspecified), with 2.93%; and `CC(=O)NCc1cccc(C#Cc2cncnc2Nc2ccc(OCc3cccc(F)c3)c(Cl)c2)c1`, with 1.52%.
The same measure, in the same setting: then `CCn1c(-c2nonc2N)nc2c(C#CC(C)(C)O)ncc(OC3CCNCC3)c21`, with 1.16%.
Regarding `NS(=O)(=O)c1ccc(Nc2ncc(-c3ccccc3)o2)cc1`, the inhibition came to 14.9%.
Still for that read-out and setting: then `CCCN(CCS(C)(=O)=O)Cc1ccc(-c2ccc3ncnc(Nc4ccc(OCc5cccc(F)c5)c(Cl)c4)c3c2)o1`, with 2.58%.
Same read-out and setting: with `CN1CCC(n2cnc(-c3ccc(F)cc3)c2-c2ccnc(Nc3ccccc3)n2)CC1` the figure was 3.38%; with `COc1ccc(CNC(=O)c2ccc(-c3cc(-c4nnc(C)o4)ccc3C)cc2)cc1`, 2.12%.
For `COc1cc(Nc2nccc(Nc3ccc4c(C)n[nH]c4c3)n2)cc(OC)c1OC`, the inhibition worked out at 4.19%.
On the same count and under the same terms, then `CN1CCC(n2cnc(-c3ccc(F)cc3)c2-c2ccnc(N)n2)CC1`, with 4.69%; and `COc1ccc2c(-c3ccnc(Nc4cccc(OC(F)(F)F)c4)n3)cnn2n1`, with 2.93%.

The next experiment shares this test system. As to conditions: at 1 µM.
For `CCn1cc(-c2ccnc3[nH]ccc23)c(-c2cccc(NC(=O)Nc3ccc(OCc4ccccc4)cc3)c2)n1`, the inhibition was -1.25%.
The same measure, in the same setting: with `Cc1cccc(Nc2ncc(-c3ccccc3)o2)c1` the figure was 48%; with `Nc1nc(-c2ccc(F)cc2)c(-c2ccc3ncccc3n2)s1`, 5.34%; with `FC(F)(F)c1cccc(-c2nn3ncccc3c2-c2ccnc(Nc3ccc4c(c3)OCCO4)n2)c1`, 3.06%.
The same measure, in the same setting: then `CNC(=O)c1cncc(/C=C/c2ccccc2Cl)c1`, with 3.4%.
Take `O=C(O[C@H]1CN[C@H](C#Cc2cc3ncnc(Nc4ccc(Cc5ccccc5)cc4)c3s2)C1)N1CCOCC1`: the inhibition stood at 0.93%.
Same read-out and setting: with `COc1ccc(-c2nn3ncccc3c2-c2ccnc(Nc3ccc4c(c3)OCCO4)n2)cc1` the figure was 34.7%.
Still for that read-out and setting: with `CCNC(=O)O[C@H]1CN[C@H](C#Cc2cc3ncnc(Nc4ccc(OCc5cccc(F)c5)c(Cl)c4)c3s2)C1` the figure was 0.45%.
Same read-out and setting: then `COc1ccc(-c2oc3ncnc(N)c3c2-c2ccc(NC(=O)Nc3cc(C(F)(F)F)ccc3F)cc2)cc1`, with 88.3%; and `CCn1c(-c2nonc2N)nc2cnc(Oc3cccc(NC(=O)c4ccc(N(C)C)cc4)c3)cc21`, with -0.9%.
Consider `CCn1c(-c2nonc2N)nc2c(C#CC(C)(C)O)nc(OC[C@H](N)c3ccccc3)cc21`, for which the inhibition turned out to be 0.72%.
The same measure, in the same setting: with `Fc1ccc(-c2nn3ncccc3c2-c2ccnc(Nc3ccc4c(c3)OCCO4)n2)cc1` the figure was 27.3%.
Consider `COc1cccc(-c2c[nH]c3c(N/N=C/c4ccncc4)ncnc23)c1`, for which the inhibition was 51.1%.
The same measure, in the same setting: with `O=C(Nc1n[nH]c2cc(-c3ccc(F)cc3)ccc12)C1CC1` the figure was 4.92%; with `Clc1ccc(-c2nn3ncccc3c2-c2ccnc(Nc3ccccc3)n2)cc1`, 9.51%.
Turning to `c1ccc(COc2ccc(Nc3ncnc4ccc(-c5ccco5)cc34)cc2)cc1`, the inhibition is -1.15%.
Regarding `N#Cc1c(NC(=O)c2ccc(F)cc2)sc2c1CCCC2`, the inhibition worked out at 1.72%.
On the same count and under the same terms, with `COc1cc(/C=N/Nc2ncnc3[nH]ncc23)ccc1O` the figure was 7.67%; with `Nc1nc(-c2cccc(Cl)c2)c(-c2ccc3ncccc3n2)s1`, 6.56%.
Take `COc1cc2ncn(-c3cc(OCc4ccccc4C(F)(F)F)c(C(=O)N(C)C)s3)c2cc1OC`: the inhibition came out at 1.38%.
Same read-out and setting: with `COC(=O)Nc1nc2ccc(S(=O)(=O)c3ccc(NC(=O)Nc4cc(C(F)(F)F)ccc4F)cc3)cc2[nH]1` the figure was -0.17%; with `COc1ccc(-c2cc3c(N)ncnc3o2)cc1`, -2.59%; with `COc1cc(N2CCN(C(C)C)CC2)ccc1Nc1nc(Nc2ccc(F)cc2C(N)=O)c2cc[nH]c2n1`, -1.31%.
Same read-out and setting: with `CC1=C(C(=O)Nc2cc(Cl)c3[nH]ncc3c2)C(c2ccc(C(F)(F)F)cc2)CC(=O)N1` (stereo unspecified) the figure was 4.07%; with `CC(=O)NCc1cccc(C#Cc2cncnc2Nc2ccc(OCc3cccc(F)c3)c(Cl)c2)c1`, 1.39%; with `CCn1c(-c2nonc2N)nc2c(C#CC(C)(C)O)ncc(OC3CCNCC3)c21`, -0.54%.
The same measure, in the same setting: with `NS(=O)(=O)c1ccc(Nc2ncc(-c3ccccc3)o2)cc1` the figure was 58.7%; with `CCCN(CCS(C)(=O)=O)Cc1ccc(-c2ccc3ncnc(Nc4ccc(OCc5cccc(F)c5)c(Cl)c4)c3c2)o1`, 3.62%; with `CN1CCC(n2cnc(-c3ccc(F)cc3)c2-c2ccnc(Nc3ccccc3)n2)CC1`, 1.42%.
Turning to `COc1ccc(CNC(=O)c2ccc(-c3cc(-c4nnc(C)o4)ccc3C)cc2)cc1`, the inhibition was determined as 3.18%.
On the same count and under the same terms, then `COc1cc(Nc2nccc(Nc3ccc4c(C)n[nH]c4c3)n2)cc(OC)c1OC`, with 43.3%; and `CN1CCC(n2cnc(-c3ccc(F)cc3)c2-c2ccnc(N)n2)CC1`, with 3.03%; and `COc1ccc2c(-c3ccnc(Nc4cccc(OC(F)(F)F)c4)n3)cnn2n1`, with 11.2%.

Usually inhibition stands for the drop in the measured response relative to a control, in per cent.
